Records with an inconclusive call do not appear. Values without a mark were called inactive. Active and inactive are the calls of the source. The call rests on the fitted dose curve; in most records, active means well fitted inhibition curve with a large enough effect; inconclusive means small, poorly fitted or top-dose-only effect, or effect the other way; inactive means flat fitted curve, though single readings scatter.
Potency means the concentration at half of the fitted maximal effect.

A short description of this assay: qHTS for Inhibitors of Plasmodium falciparum (GB4) proliferation (AID 504315). Further: nearly all actives have a fitted effect of over 50% in size.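 On activity change, negative = inhibition: 0% = DMSO vehicle and -100% = 0.29 µM artemisinin control.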 Conditions: P. falciparum GB4 in erythrocytes, SYBR Green DNA, 72 h; series mostly up to 6.7 µM; activity change, negative = inhibition: at the top concentration. The gist of the method: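 Erythrocytes infected with P. falciparum line (0.3% parasitemia, 2.5% hematocrit final) incubated with compounds 72 h at 37 °C, 5% CO2; SYBR Green lysis buffer added, fluorescence read next day. Normalized to 0.29 uM artemisinin and DMSO.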
In the case of `COC/C=C/C1=CC2=CC(=O)C(C)(OC(=O)c3cnc4ccccc4n3)C(=O)C2=CN1CCc1c[nH]c2ccccc12` (stereo not given), the “activity change, negative = inhibition” value is 4.06%.

With `COC(=O)CCCC1=CC2=C(c3ccccc3)C(=O)C(C)(OC(=O)C3CCCC3)C(=O)C2=CN1CCc1ccccn1` (stereo not given), the “activity change, negative = inhibition” value was 15.1%.

Consider `CCCCC1=CC2=CC(=O)C(C)(OC(=O)CC)C(=O)C2=CN1C(CO)CO` (stereo not given), for which the “activity change, negative = inhibition” value is 13.3%.

With `CCN(CC)CCCN1C=C2C(=O)C(C)(OC(=O)CCC(=O)OC)C(=O)C=C2C=C1C1CC1` (stereo not given), the “activity change, negative = inhibition” value was 12.7%.

Turning to `CCN1C(=O)N[C@@H](c2ccccc2)C(C(=O)OC)=C1C`, the “activity change, negative = inhibition” value is 9.85%.

Regarding `COC(=O)C1=C(C(=O)OC)[C@@H]2N(Cc3ccccc3)c3ccccc3[C@@]23C[C@@H](C(=O)OC)N(C(C)=O)C3=N1`, the “activity change, negative = inhibition” value is 8.04%.

Regarding `CCOC(=O)CN1C(=O)N[C@@H](c2ccco2)C(C(C)=O)=C1C`, the “activity change, negative = inhibition” value was -1.97%.

With `COC(=O)[C@@H]1[C@H](CCc2ccccc2)NC(=O)N(Cc2ccccc2)[C@@H]1C`, the “activity change, negative = inhibition” value was 3.41%.

With `COC(=O)C1=C(C(=O)OC)[C@@H]2N(C)c3ccc(OC)cc3[C@@]23C[C@@H](C(=O)OC)N(C(=O)C2CCC2)C3=N1`, the “activity change, negative = inhibition” value was -13.1%.

For `COCC(=O)N1CCc2nc(-c3ccc(OC)cc3C)c3c(c2C1)CO[C@@H](c1ccccc1)C3`, the “activity change, negative = inhibition” value is 1.02%.

Take `COC(=O)C1=C(C(=O)OC)[C@@H]2N(C)c3ccccc3[C@@]23C[C@@H](C(=O)OC)N(C(=O)CC(C)C)C3=N1`: the “activity change, negative = inhibition” value is -3.21%.

Consider `COC(=O)C1=C(C)N(Cc2ccccc2)C(=O)N[C@H]1c1ccco1`, for which the “activity change, negative = inhibition” value is -0.167%.

Turning to `COC(=O)CCC(=O)OC1(C)C(=O)C=C2C=C(C3CC3)N(Cc3ccccc3)C=C2C1=O` (stereo not given), the “activity change, negative = inhibition” value is 9.19%.

For `COC/C=C/C1=CC2=CC(=O)C(C)(OC(=O)c3cnc4ccccc4n3)C(=O)C2=CN1CCc1ccccn1` (stereo not given), the “activity change, negative = inhibition” value is 8.12%.

For `COC(=O)C1=C(C)N(Cc2ccccc2)C(=O)NC1c1ccco1` (stereo not given), the “activity change, negative = inhibition” value is -9.52%.

In the case of `CC(=O)[C@@H]1[C@@H](C)N(Cc2ccccc2)C(=O)N[C@H]1c1cccc(C(F)(F)F)c1`, the Potency entry was “inactive”.

For the compound `COC(=O)C1=C(C(=O)OC)[C@@H]2Nc3ccccc3[C@@]23C[C@@H](C(=O)OC)N(S(=O)(=O)c2ccc(C)cc2)C3=N1`, the “activity change, negative = inhibition” value is 4.3%.

For `CC1(OC(=O)CCc2ccccc2)C(=O)C=C2C=C(c3ccc(C#N)cc3)N(CCN3CCOCC3)C=C2C1=O` (stereo not given), the “activity change, negative = inhibition” value is 7.36%.

`CCOC(=O)CN1C(=O)N[C@@H](c2ccccc2)[C@H](C(=O)OC)[C@H]1C`: the “activity change, negative = inhibition” value was 15.9%.

In the case of `CCCCC1=CC2=C(c3ccco3)C(=O)C(C)(OC(=O)c3ccc(OC)cc3)C(=O)C2=CN1c1ccccc1` (stereo not given), the “activity change, negative = inhibition” value was 1.29%.

For `C=CC1=C2C=C(C3CC3)N(CCCN(CC)CC)C=C2C(=O)C(C)(OC(=O)c2ccco2)C1=O` (stereo not given), the “activity change, negative = inhibition” value was -3.42%.

In the case of `CCOC(=O)CN1C(=O)N[C@@H](c2cccc(F)c2)C(C(=O)OC)=C1C`, the “activity change, negative = inhibition” value is 2.51%.

For the compound `CCOC(=O)NN=C1C[C@@H](O)[C@@H](O)[C@@H]2[C@H]3C(=O)N([C@@H](C)c4ccccc4)C(=O)[C@@H]3CC[C@@H]12`, the “activity change, negative = inhibition” value is -3.17%.

For the compound `COC(=O)C1=C(C)N(Cc2ccccc2)C(=O)N[C@H]1CCc1ccccc1`, the “activity change, negative = inhibition” value was -3.68%.

`COC(=O)C1=C(C(=O)OC)[C@@H]2N(C)c3ccccc3[C@@]23C[C@@H](C(=O)OC)N(S(=O)(=O)c2ccc(C#N)cc2)C3=N1`: the “activity change, negative = inhibition” value was 1.11%.

For the compound `COC(=O)C1=C(C(=O)OC)[C@@H]2N(C)c3ccccc3[C@@]23C[C@@H](CO)N=C3N1`, the “activity change, negative = inhibition” value is 11%.

As for `CCCC[C@]12Cc3c(ccc4ccccc34)[C@H](O1)C1=C(O2)C(=O)c2ccccc2C1=O`, the Potency was 1.69 µM (active).

Regarding `C[C@H]1Cc2c(-c3ccccc3)nc3c(c2CO1)CN(S(=O)(=O)c1ccc(C#N)cc1)CC3`, the “activity change, negative = inhibition” value was 2.95%.

Take `COC/C=C/C1=CC2=CC(=O)C(C)(OC(=O)c3cnc4ccccc4n3)C(=O)C2=CN1CCN1CCOCC1` (stereo not given): the “activity change, negative = inhibition” value is 10.9%.

`COc1ccc(N2C=C3C(=O)C(C)(OC(=O)CCc4ccccc4)C(=O)C=C3C=C2c2ccc(C#N)cc2)cc1` (stereo not given): the “activity change, negative = inhibition” value is 13.9%.

These data come from PubChem BioAssay (NCATS).
